The record followed here is PubChem BioAssay.

Results filed as inconclusive are left out. Active and inactive are the calls of the source.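 Rule for the calls, unless noted: active = percent response above 42, roughly 3 SD of non-fluorescent test compounds; inactive = the rest.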

Experiment [1] can be described thus: yeast TOR pathway RPL19A-GFP modulators, primary screen, cell-based, S. cerevisiae, multiplex flow cytometry (AID 1862; in the data active = percent of DMSO control GFP below about 86%;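 note: lower values mimic rapamycin by blocking the RPL19A rise seen in DMSO cells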). The following applies: S. cerevisiae RPL19A-GFP strain, flow cytometry fluorescence, 3 h; at 10 µM; stronger effect = lower value. (Flow cytometry measures light scatter and fluorescence of single cells or particles in a stream.)
A short description of experiment [2]: modulators of MEP2-GFP levels in yeast, primary screen, S. cerevisiae, multiplex flow cytometry (AID 1867;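 active = GFP response, as percent of the DMSO control, above the screen-wide mean plus 3 SD, about 139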;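 note: median GFP channel fluorescence of barcode-gated MEP2-GFP cells measured by flow cytometry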). Particulars: S. cerevisiae MEP2-GFP strain, 3 h, at 10 µM, stronger effect = higher value, 100% means same as DMSO wells.
A short description of experiment [3]: modulators of CIT2-GFP expression in yeast, primary screen, S. cerevisiae, GFP fusion, multiplex flow cytometry (AID 1870;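 active = percent response above a set limit, the screen-wide mean plus 3 SD, cut at about 130% in these data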;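 note: barcoded CIT2-GFP strain pooled with four other GFP strains with rapamycin as positive control; median GFP fluorescence per well over plate mean of DMSO wells so 100% = DMSO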). Particulars: 3 h, at 10 µM, stronger effect = higher value.
Experiment [4] in a line: modulators of LAP4-GFP expression in yeast, primary screen, S. cerevisiae, multiplex flow cytometry (AID 1873;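 active = GFP signal, as percent of the solvent control, above the screen mean plus 3 SD, about 149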). Particulars: 3 h, at 10 µM, stronger effect = higher value.
The nature of experiment [5]: modulators of AGP1-GFP expression in yeast TOR pathway, primary screen, cell-based, multiplex flow cytometry, S. cerevisiae (AID 1887;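 active = GFP signal above the screen-wide mean plus 3 SD, that is over about 124.5% of the solvent control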;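 note: AGP1-GFP fusion strain of S. cerevisiae within a five-strain barcoded multiplex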). Particulars: 3 h, at 10 µM, stronger effect = higher value.
Experiment [6] in a line: inhibitors of CD8+ T cell-vesicle binding, pilot screen, LFA-1/ICAM-1 modulator project, MLPCN validation set, flow cytometry (AID 2523;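 active = response below a set limit, under 55% cells CD8-positive and vesicle-bound, and CD8 cells' 90th-percentile brightness under 279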;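 for vesicle binding response: mean PE anti-B7-1 fluorescence of CD8+ cells relative to row control; 100% = QL9-loaded vesicles with DMSO vehicle in the same plate row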). Particulars: 2C mouse CD8+ T cells, at 7 µM, stronger effect = lower value; double positive events: measured here: CD8+/vesicle+ event percentage.
The target in experiment [7] is Integrin beta-1 (Homo sapiens) + Integrin alpha-4 (Homo sapiens) (UniProt P13612+P05556). Nature of the experiment: inhibition of HUTS-21 binding to VLA-4, pilot screen, VLA-4 allosteric modulator project, U937 cells, HUTS-21 mAb, flow cytometry, validation set (AID 2674;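 active = inhibition above 50%, about 3 SD of the validation set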;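 note: antibody binding induced by the VLA-4 ligand LDV present at three times its Kd; 0% = LDV ligand with antibody and no compound and 100% = antibody without LDV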). The following applies: HUTS-21 LIBS mAb binding, at 6.7 µM, stronger effect = higher value, binding induced by LDV ligand.
Sequence of Integrin beta-1 (Homo sapiens) + Integrin alpha-4 (Homo sapiens) (P05556 whole entry, looked up): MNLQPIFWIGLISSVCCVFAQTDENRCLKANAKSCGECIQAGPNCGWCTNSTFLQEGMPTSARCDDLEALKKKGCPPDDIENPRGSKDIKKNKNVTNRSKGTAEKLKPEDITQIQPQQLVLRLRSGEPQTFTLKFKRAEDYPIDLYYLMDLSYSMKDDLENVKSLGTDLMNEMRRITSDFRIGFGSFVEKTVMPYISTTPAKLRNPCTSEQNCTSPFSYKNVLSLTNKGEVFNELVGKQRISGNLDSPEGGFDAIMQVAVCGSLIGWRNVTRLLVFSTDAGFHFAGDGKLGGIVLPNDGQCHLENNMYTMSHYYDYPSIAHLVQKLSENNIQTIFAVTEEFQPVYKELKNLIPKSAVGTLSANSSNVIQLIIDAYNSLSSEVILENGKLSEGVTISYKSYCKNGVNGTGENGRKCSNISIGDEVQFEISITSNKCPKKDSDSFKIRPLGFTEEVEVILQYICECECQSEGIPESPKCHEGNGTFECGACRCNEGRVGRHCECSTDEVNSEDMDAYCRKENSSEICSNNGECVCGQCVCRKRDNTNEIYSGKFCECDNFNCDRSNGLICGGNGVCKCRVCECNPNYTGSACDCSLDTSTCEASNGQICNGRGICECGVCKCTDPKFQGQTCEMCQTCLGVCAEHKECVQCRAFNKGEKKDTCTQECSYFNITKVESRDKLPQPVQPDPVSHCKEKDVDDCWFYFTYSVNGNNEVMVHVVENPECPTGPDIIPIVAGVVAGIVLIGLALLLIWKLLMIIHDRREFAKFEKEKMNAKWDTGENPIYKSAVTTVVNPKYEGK
Sequence of Integrin beta-1 (Homo sapiens) + Integrin alpha-4 (Homo sapiens) (P13612 whole entry, looked up): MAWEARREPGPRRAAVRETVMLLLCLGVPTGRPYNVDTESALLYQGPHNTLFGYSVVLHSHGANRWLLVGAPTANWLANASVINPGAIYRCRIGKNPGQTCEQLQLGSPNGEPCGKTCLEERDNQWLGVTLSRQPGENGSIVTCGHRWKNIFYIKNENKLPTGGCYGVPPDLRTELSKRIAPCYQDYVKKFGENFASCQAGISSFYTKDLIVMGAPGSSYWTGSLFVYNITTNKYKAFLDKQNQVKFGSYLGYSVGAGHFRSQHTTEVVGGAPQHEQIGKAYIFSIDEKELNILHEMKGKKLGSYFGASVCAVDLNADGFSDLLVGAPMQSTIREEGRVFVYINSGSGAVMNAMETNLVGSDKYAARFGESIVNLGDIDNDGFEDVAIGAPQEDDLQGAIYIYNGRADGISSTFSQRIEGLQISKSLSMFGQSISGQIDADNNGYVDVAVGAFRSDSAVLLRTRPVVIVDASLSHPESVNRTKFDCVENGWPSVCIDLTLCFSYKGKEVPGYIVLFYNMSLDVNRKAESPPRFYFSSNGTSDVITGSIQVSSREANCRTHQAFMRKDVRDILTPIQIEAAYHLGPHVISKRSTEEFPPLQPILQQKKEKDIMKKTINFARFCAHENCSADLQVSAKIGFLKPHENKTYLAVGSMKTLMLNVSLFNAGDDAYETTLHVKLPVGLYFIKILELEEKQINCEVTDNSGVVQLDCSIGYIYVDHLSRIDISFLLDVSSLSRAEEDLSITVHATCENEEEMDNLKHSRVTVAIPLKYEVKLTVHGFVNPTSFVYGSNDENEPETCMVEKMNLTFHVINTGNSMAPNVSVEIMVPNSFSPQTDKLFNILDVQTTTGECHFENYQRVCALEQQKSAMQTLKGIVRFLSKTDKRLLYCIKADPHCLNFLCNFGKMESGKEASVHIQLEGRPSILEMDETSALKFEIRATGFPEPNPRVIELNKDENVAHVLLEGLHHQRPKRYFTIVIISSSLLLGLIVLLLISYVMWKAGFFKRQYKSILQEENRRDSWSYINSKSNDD

The nature of experiment [8]: superoxide lowering in aged yeast cells, pilot screen, validation compound set (AID 2706;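 active = superoxide response below 65% of plate, a cut near 3 SD across the whole screen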;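 note: yeast exposed to compound for one week at 30 degrees C before staining; 100% = mean of all compound wells on the same plate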). The following applies: S. cerevisiae aging, superoxide DHE fluorescence; at 10 µM; stronger effect = lower value.
Experiment [9] addresses Beta-adrenergic receptor kinase 1 (Homo sapiens) (UniProt P25098). Nature of the experiment: GRK2 binders displacing RNA aptamer, biochemical, validation, human GRK2, bead flow cytometry (AID 488806;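 active = aptamer binding inhibition above 30%, about 3 SD of noise from non-fluorescent compounds; inactive = inhibition at or below 30%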). The following applies: bead-bound GRK2, FAM-aptamer displacement, at 10 µM, stronger effect = higher value.
The target of experiment [10] is Beta-2 adrenergic receptor (Homo sapiens) (UniProt P07550). Nature of the experiment: beta2AR agonists driving receptor internalization, pilot screen, cell-based, FAP fluorogen, flow cytometry, validation set (AID 504459).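 Note: agonist-driven loss of surface beta2AR via internalization measured by FAP dye flow cytometry.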 The following applies: Am2.2-beta2AR cells, FAP surface receptor flow cytometry; at 10 µM; stronger effect = higher value.
Sequence of Beta-2 adrenergic receptor (Homo sapiens) (P07550 whole entry, looked up): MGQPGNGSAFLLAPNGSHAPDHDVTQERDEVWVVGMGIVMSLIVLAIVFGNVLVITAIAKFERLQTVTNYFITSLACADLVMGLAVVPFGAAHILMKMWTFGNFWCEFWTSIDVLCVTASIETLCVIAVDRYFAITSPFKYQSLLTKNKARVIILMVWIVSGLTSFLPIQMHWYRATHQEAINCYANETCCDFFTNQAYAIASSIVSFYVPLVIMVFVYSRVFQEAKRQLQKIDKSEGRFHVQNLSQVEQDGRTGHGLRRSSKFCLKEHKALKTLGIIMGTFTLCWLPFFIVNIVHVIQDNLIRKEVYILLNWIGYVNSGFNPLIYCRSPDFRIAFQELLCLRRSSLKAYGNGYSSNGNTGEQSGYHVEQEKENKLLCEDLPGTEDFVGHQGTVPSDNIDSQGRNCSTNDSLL
The target of experiment [11] is AP-2 complex subunit beta (Homo sapiens) (UniProt P63010). The experiment can be described thus: inhibitors of arrestin peptide binding to AP2, pilot screen, biochemical, validation set, GST-AP2 beads, flow cytometry (AID 504541;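 active = inhibition above 54%, about 3 SD of non-fluorescent compounds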;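 note: AP2 carries R879A mutation and is captured from E. coli lysate; bead-bound FITC arrestin peptide fluorescence measuring arrestin peptide binding to AP2; 0% = DMSO wells and 100% = excess unlabeled arrestin peptide control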). The following applies: FITC arrestin peptide, at 10 µM, stronger effect = higher value, AP2 beta2 appendage fragment, R879A mutant.
Sequence of AP-2 complex subunit beta (Homo sapiens) (P63010 whole entry, looked up, the tested form may be a part, one chain of several): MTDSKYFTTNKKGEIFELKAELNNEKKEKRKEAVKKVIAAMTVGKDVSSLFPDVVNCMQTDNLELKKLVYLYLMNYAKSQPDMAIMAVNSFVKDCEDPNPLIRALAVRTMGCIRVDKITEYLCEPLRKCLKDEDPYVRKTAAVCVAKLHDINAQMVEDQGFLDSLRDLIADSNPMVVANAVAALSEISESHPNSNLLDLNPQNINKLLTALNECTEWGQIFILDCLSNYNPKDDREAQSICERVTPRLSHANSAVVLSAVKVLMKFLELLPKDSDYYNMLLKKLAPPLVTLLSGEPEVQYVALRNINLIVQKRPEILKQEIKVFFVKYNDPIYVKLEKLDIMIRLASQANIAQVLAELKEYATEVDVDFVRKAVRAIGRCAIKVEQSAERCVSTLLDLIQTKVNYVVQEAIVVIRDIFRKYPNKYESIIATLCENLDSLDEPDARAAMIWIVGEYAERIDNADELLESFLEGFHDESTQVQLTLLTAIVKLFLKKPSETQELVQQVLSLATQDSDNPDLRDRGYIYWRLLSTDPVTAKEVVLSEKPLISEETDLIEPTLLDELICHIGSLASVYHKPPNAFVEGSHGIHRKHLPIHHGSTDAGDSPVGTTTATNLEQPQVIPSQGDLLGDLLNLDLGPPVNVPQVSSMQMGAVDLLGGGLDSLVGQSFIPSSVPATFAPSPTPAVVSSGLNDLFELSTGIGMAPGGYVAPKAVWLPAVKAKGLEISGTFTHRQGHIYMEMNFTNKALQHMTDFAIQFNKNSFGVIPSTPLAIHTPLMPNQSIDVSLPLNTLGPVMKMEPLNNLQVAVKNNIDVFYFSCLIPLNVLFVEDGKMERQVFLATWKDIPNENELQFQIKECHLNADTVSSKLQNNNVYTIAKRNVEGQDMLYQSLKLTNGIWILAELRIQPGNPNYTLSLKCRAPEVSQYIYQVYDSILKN
Experiment [12] is described as follows: yeast V-ATPase proton transport modulators, S. cerevisiae, pHLuorin, HTS validation (AID 504600; in the data active = response above about 15%;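 note: plate controls were DMSO for no effect and reference compound for full effect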). Particulars: S. cerevisiae pHLuorin cytosolic pH, at 10 µM, stronger effect = higher value.
In experiment [13] the test system is anti-desmoglein-3 scFv antibody binding to human DSG3. Nature of the experiment: inhibitors of anti-DSG3 scFv binding to DSG3, pilot screen, biochemical, validation compound set, bead-based, flow cytometry (AID 588368;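 active = binding below the plate cutoff, the plate median minus 3 SD, with a reading above zero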;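 note: signal is the median channel fluorescence of bead-bound GFP antibody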). The following applies: Protein G beads, DSG3-Fc, scFv-GFP binding, at 10 µM, stronger effect = lower value.
The nature of experiment [14]: inhibitors of fungal efflux pumps CDR1, CDR2, MDR1, pilot screen, validation compound set, multiplex, phenotypic (AID 588506;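 active = efflux inhibition above 0.42, the validation set average plus 4 SD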;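 note: Nile Red retained in cells so higher fluorescence means more efflux inhibition; 0 = negative control wells and 1 = enniatin B 25 µM full block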). Particulars: S. cerevisiae pump-expressing triplex, Nile Red efflux flow cytometry; at 10 µM; stronger effect = higher value; the pumps come from Candida albicans.
The target in experiment [15] is ATP-binding cassette sub-family B member 6 (Homo sapiens) (UniProt Q9NP58). Nature of the experiment: ABCB6 transporter inhibitors, pilot screen, K562-ABCB6 cells, flow cytometry, validation set (AID 588550;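 active = inhibition above the screen-wide mean plus 3 SD, about 51%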;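 note: 0% = DMSO wells and 100% = benzethonium chloride 70 µM positive control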). The following applies: K562-ABCB6 porphyrin accumulation, 1 h, at 10 µM, stronger effect = higher value.
Sequence of ATP-binding cassette sub-family B member 6 (Homo sapiens) (Q9NP58 whole entry, looked up): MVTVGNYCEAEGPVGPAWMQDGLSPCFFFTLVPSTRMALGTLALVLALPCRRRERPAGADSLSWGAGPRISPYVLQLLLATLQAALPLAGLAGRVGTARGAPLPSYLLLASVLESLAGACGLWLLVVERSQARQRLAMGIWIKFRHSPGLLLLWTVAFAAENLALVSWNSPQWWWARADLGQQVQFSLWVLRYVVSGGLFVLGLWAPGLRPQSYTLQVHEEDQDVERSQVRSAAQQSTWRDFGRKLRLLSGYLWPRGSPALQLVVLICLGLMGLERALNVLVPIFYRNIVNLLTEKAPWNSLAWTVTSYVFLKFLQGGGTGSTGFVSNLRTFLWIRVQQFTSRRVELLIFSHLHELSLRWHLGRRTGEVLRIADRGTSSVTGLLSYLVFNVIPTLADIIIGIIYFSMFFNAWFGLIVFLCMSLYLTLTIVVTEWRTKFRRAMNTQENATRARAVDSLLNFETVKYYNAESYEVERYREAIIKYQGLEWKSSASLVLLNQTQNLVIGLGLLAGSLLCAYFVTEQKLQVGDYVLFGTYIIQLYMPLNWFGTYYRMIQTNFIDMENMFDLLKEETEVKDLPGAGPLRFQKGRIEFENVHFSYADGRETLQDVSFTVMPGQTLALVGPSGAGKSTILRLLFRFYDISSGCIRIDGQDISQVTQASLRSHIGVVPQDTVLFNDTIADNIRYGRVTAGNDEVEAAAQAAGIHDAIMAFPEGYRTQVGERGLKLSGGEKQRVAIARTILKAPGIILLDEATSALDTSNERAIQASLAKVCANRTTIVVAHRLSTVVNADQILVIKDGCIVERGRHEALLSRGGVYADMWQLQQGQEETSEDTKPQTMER
Experiment [16] is described as follows: promoters of myeloid differentiation in arrested cells, primary screen, cell-based, GFP/MAC1 double positive, flow cytometry, validation set (AID 588685;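 active = differentiation response of at least 50%, scaled between solvent and reference control, from cells with both markers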;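 note: compound exposure lasts four days before antibody staining and flow analysis; 0% = DMSO wells and 100% = 5 µM fulvestrant positive control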). The following applies: ER-HoxA9 marrow cells, stronger effect = higher value, normalized: vehicle 0, fulvestrant 100.

Sequence of Beta-adrenergic receptor kinase 1 (Homo sapiens) (P25098 whole entry, looked up): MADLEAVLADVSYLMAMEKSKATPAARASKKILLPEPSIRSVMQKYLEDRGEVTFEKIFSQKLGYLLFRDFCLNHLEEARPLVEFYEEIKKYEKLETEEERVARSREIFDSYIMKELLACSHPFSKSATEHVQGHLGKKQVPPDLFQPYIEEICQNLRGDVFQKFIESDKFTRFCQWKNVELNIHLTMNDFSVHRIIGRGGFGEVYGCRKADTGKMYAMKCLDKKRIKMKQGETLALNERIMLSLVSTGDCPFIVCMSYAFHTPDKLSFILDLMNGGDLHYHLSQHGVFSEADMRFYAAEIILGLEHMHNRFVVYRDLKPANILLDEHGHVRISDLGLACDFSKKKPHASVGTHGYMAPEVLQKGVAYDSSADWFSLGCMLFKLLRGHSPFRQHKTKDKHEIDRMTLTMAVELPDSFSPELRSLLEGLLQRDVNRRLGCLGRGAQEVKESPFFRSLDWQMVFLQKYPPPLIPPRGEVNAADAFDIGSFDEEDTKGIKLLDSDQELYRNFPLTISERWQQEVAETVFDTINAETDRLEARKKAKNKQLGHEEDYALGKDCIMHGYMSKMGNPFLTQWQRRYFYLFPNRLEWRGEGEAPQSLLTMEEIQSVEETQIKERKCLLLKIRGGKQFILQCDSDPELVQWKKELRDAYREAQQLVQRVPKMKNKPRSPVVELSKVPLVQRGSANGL

Usually inhibition stands for the change of the read-out against control, counted positive when it falls. With `O=C(NCCc1c[nH]c2ccccc12)c1cccnc1`, the percent of DMSO control GFP in [1] is 101% (inactive). The GFP response vs DMSO in experiment [2] was 101% (inactive); in [4], 113% (inactive). Also, the percent response of DMSO control in experiment [3] is 98.6% (inactive). Also, the GFP response, % of DMSO in experiment [5] is 103% (inactive). In experiment [6], the double positive events was 61.5%. Besides, the vesicle binding response in experiment [6] is 188% (inactive). For the same compound, the inhibition was 2.3% (inactive) in experiment [7], 17.6% (inactive) in [11] and 6% (inactive) in [15]. Further, the superoxide response (% of plate) in experiment [8] was 93.7% (inactive). Also, the aptamer binding inhibition in [9] is 3% (inactive). Besides, the response in [10] was -0.09% (inactive); in experiment [12] it was -6.3% (inactive). Further, in [13], the binding (% of control) was 90.1% (inactive). The efflux inhibition (fraction of control) in experiment [14] is 0.3 (inactive). Besides, in [16], the differentiation response is 12% (inactive).
Take `C#CCN1C(=O)C(O)(c2c(C)[nH]c3ccccc23)c2ccccc21` (stereo not drawn): the percent of DMSO control GFP in [1] was 103% (inactive). Besides, the values for the GFP response vs DMSO in experiment [2] and in experiment [4] were 106% (inactive) and 103% (inactive), respectively. In experiment [3], the percent response of DMSO control is 96% (inactive). The GFP response, % of DMSO in [5] was 100% (inactive). Moreover, the double positive events in experiment [6] is 65%. In addition, in experiment [6], the vesicle binding response is 220% (inactive). Further, the figures for the inhibition in [7], in experiment [11] and in experiment [15] were -0.31% (inactive), 2.17% (inactive) and 3% (inactive), respectively. Also, in experiment [8], the superoxide response (% of plate) is 96.9% (inactive). The aptamer binding inhibition in experiment [9] is 3% (inactive). The response was 1% (inactive) in [10] and -0.83% (inactive) in experiment [12]. For the same compound, in experiment [13], the binding (% of control) was 100% (inactive). For the same compound, the efflux inhibition (fraction of control) in experiment [14] is -0.44 (inactive). Further, the differentiation response in experiment [16] is 0% (inactive).
Regarding `CCNC(=O)C12CCC(C)(C(=O)O1)C2(C)C` (stereo not drawn), the percent of DMSO control GFP in experiment [1] is 105% (inactive). Also, the GFP response vs DMSO in [2] is 102% (inactive); in experiment [4] it was 95.8% (inactive). Moreover, the percent response of DMSO control in experiment [3] is 102% (inactive). Moreover, the GFP response, % of DMSO in [5] was 101% (inactive). In experiment [6], this compound registered a double positive events of 60.6%. In addition, the vesicle binding response in experiment [6] is 120% (inactive). In addition, the inhibition is 8.28% (inactive) in experiment [7], 6.39% (inactive) in experiment [11] and 7% (inactive) in experiment [15]. In addition, in experiment [8], the superoxide response (% of plate) was 105% (inactive). Besides, the aptamer binding inhibition in experiment [9] was 2% (inactive). The response in [10] is 6.09% (inactive); in experiment [12] it was 2.81% (inactive). Further, the binding (% of control) in experiment [13] is 95.7% (inactive). Further, the efflux inhibition (fraction of control) in [14] is -0.54 (inactive). Further, in [16], the differentiation response was 1.17% (inactive).
For `N/C(=N\OC(=O)CCCOc1ccc(Cl)cc1Cl)c1ccncc1`, in [1], the percent of DMSO control GFP was 96.4% (inactive). The GFP response vs DMSO was 110% (inactive) in experiment [2] and 118% (inactive) in experiment [4]. Further, in [3], the percent response of DMSO control is 108% (inactive). In addition, the GFP response, % of DMSO in experiment [5] is 92.4% (inactive). Also, in experiment [6], the double positive events worked out at 56.8%. For the same compound, in experiment [6], the vesicle binding response is 142% (inactive). The inhibition in experiment [7] was 4.27% (inactive); in experiment [11] it was 3.28% (inactive); in experiment [15], -7% (inactive). Besides, the superoxide response (% of plate) in experiment [8] is 103% (inactive). Besides, in experiment [9], the aptamer binding inhibition was -1% (inactive). Moreover, the response in [10] was -12.7% (inactive); in experiment [12] it was -3.36% (inactive). Also, the binding (% of control) in experiment [13] is 102% (inactive). In addition, the efflux inhibition (fraction of control) in [14] was -0.005 (inactive). In addition, the differentiation response in experiment [16] is 4.2% (inactive).
